Measurements as given in ChEMBL document CHEMBL3988442, “University of Dundee, Small-Polar-MMV Screening Library” (2021).
Screen size: about 48,000 compounds; about 13,000 (27%) showed an effect of 50% or more. The list shows a part of the results.

tested on: Wolbachia pipientis; assay: Anti-Wolbachia Cell-Based Screen; format: functional; parameters: scale not given: in the data most compounds retested in dose-response had high values; settings: 5 µM

| SMILES | Percent Effect [%] |
| --- | --- |
| COc1cccc(OCC2CCCN(C(=O)c3ncc(F)cc3F)C2)c1 (stereo not given) | -61.26 |
| O=C(c1cnc(Cc2c(Cl)cccc2Cl)nc1O)N1CCNCC1 | 20.47 |
| O=C(Cc1cccc(O)c1)N1CCCC(O)(CN2CCOCC2)CC1 (stereo not given) | 193.2 |
| CN(CC(F)(F)F)C(=O)c1ccc(F)c(NS(C)(=O)=O)c1 | -3.424 |
| COc1cccc(-c2ccc(CNC(=O)c3ccc(=O)n(C)c3)cc2)c1 | 0.1145 |
| Cc1nc(C2(NC(=O)NCc3cc(C#N)ccc3F)CCCC2)no1 | -8.279 |
| COc1cc(N2CCCC(c3nccn3CCN(C)C)C2)nc(N)n1 (stereo not given) | -7.598 |
| O=C(CCn1cccc1)NCc1ccc(CN2CCCCCC2)o1 | 106.7 |
| OC1(CNCCc2nc(Cc3ccccc3)no2)CNCCOC1 (stereo not given) | 14.79 |
| Cn1nc(C(=O)N2CCSCC2)cc1NC(=O)c1ccccc1 | 96.7 |
| COCCN(C)Cc1ccc(OC)c(OC(F)F)c1 | -5.242 |
| CC(NS(C)(=O)=O)C(=O)Nc1ccc2oc(C3CC3)nc2c1 (stereo not given) | -12.46 |
| Cn1ncc2c(N3CCN4CCCCC4C3)nc(C3CCCC3)nc21 (stereo not given) | 111.9 |
| CCN(c1ccc(C(=O)N2CCCC(C)C2)cc1)S(=O)(=O)CC (stereo not given) | -3.775 |
| Cc1cn2nc(N3CCCC3C(=O)N3CCOCC3)sc2n1 (stereo not given) | -18.11 |
| O=C(NCCOc1ccc2c(c1)OCO2)C1CC(=O)N(CC2CC2)C1 (stereo not given) | 4.084 |
| O=C(NC[C@H]1OC[C@@H](NCc2cccs2)[C@@H]1O)N1CCOCC1 | 1.798 |
| CC(=O)N1CCN(C2CCCCc3ccccc32)CC1 (stereo not given) | -7.249 |
| CC(C)n1nccc1NC(=O)NCCc1nc2ccc(F)cc2n1C | -24.15 |
| COc1ccccc1CN1CC[C@H]2C[C@H](C(=O)N3CCCC3)O[C@H]2C1.O=C(O)C(F)(F)F | -2.148 |
| CCn1nnc2c1C(COCC(=O)N(C)C)CN(Cc1ccoc1)C2 (stereo not given) | 95.43 |
| Cc1ccc(C(=O)NCC2COCCO2)c(=O)[nH]1 (stereo not given) | 4.795 |
| CN1CC(c2ccccc2)CC12CCN(C(=O)c1ccc(Cl)cc1)CC2 (stereo not given) | -14.14 |
| Cc1noc(C)c1C(=O)NCCN1CCN(c2ccccc2)CC1 | 7.051 |
| Cc1cc2c(=O)n3c(nc2s1)CCN(Cc1ccncc1)CC3 | -12.53 |
| CC(C)N(C)Cc1cncc2c1CCN(C(=O)c1ccc[nH]1)C2.Cl.Cl | -17.08 |
| CCc1nc(CN2CCN(C(=O)c3csc(C(C)C)n3)CC2)no1 | -9.148 |

| SMILES | Percent Effect [%] |
| --- | --- |
| O=C(Nc1ccc(-n2cncn2)c(F)c1)C1CCN(C(=O)C2CC2)CC1 | -16.72 |
| CCn1cc(NC(=O)NCC(c2cccc(F)c2)N(C)C)cn1 (stereo not given) | 0.3988 |
| c1ccc(-c2nnc3ccc(N4CCC5(CCOC5)C4)nn23)cc1 (stereo not given) | -13.9 |
| COc1ccccc1C1(CNc2ccnc(C(=O)N(C)C)c2)CC1 | 15.85 |
| CCOCC1CN(Cc2cccc(C#N)c2)Cc2nccn2C1.O=C(O)C(F)(F)F (stereo not given) | 5.676 |
| Cc1nn2c(N3CCC(C#N)CC3)cc(-c3ccccc3)nc2c1C | -8.665 |
| CC(C)N(Cc1nccn1C)C(=O)c1cc(Cl)c[nH]c1=O | -15.2 |
| CCCC(C)NC(=O)CCN1C(=O)CCc2cc(F)ccc21 (stereo not given) | -15.19 |
| CCC(Nc1nc(C(F)(F)F)nc2ccccc12)C(=O)O (stereo not given) | 14.92 |
| Fc1ccc(CN2CCCn3cnc(COCC4CC4)c3C2)cc1.O=C(O)C(F)(F)F | 3.17 |
| CCc1ccc(C2CC(=O)Nc3c2c(=O)n(C)c2ncnn32)cc1 (stereo not given) | 109.5 |
| COc1nccnc1N1CCN(Cc2ccc(F)cc2)C(=O)C1 | -14.02 |
| Cc1ccc(C(=O)N2CCN(c3ncnc4nc(N)ccc34)CC2)o1 | -4.077 |
| CCN1CC2(CCN(C(=O)C(C)Oc3ccc(F)cc3Cl)CC2)CC1=O (stereo not given) | -0.3825 |
| Cc1noc(C(C)C)c1C(=O)NCCCN1CCNCC1.Cl | 114.5 |
| COCC(=O)N1CCN(C)C(=O)C(Cc2ccc(-c3cccs3)cc2)C1 (stereo not given) | 126.7 |
| CC(=O)N(Cc1ncc(C)o1)C1CCN(CCCc2cnn(C)c2)C1 (stereo not given) | 5.261 |
| OC(CNCCn1cccn1)COc1ccc(Br)cc1 (stereo not given) | 2.37 |
| Cn1ccnc1C(=O)NC[C@@H]1OC[C@H]2CN(S(C)(=O)=O)CC[C@H]21 | -19.48 |
| CC(C)c1cc(C(=O)N2CCN(Cc3ccco3)CC2)n[nH]1 | 11.56 |
| CCN(C)c1ncnc2c1CCN(c1ccc(C)nn1)CC2 | 88.89 |
| Cc1ccn2ncc(C(=O)N3CCCC(n4nc(C)nc4C)C3)c2n1 (stereo not given) | 0.3182 |
| CN(C)CCSc1ccc(NC(=O)c2nccn3ccnc23)cc1 | 11.77 |
| c1cc(C2CCN(C3CCCCC3)C2)n[nH]1 (stereo not given) | 99.9 |
| COc1ccc(CNCC(C)Oc2ccccn2)cc1Br.Cl (stereo not given) | 9.774 |
| CN1CCN(C(=O)[C@@H]2C[C@@H]3CCN(c4cccc(F)c4)C[C@H]3O2)CC1 | 96.73 |
| CC(C)Cc1ncc2c(n1)CN(c1nccc(N(C)C)n1)C2 | -11.83 |

| SMILES | Percent Effect [%] |
| --- | --- |
| CC(C)c1nc(CNc2ccc(CCO)cc2)cs1 | -6.765 |
| CC1CCCCN1c1nc2c(c(=O)[nH]1)CCN(Cc1ccccn1)C2 (stereo not given) | 67.76 |
| CC(C)(C)C(=O)NC(c1nccs1)C1CCN(CC2CCCCC2)CC1.Cl (stereo not given) | 130.3 |
| CC(=O)N1CCC(N[C@@H]2CO[C@H](CNC(=O)C3CCCC3)[C@H]2O)CC1 | -17.04 |
| CN1C(=O)CC(C(=O)O)C12CCN(Cc1cc(F)ccc1Cl)CC2 (stereo not given) | -13.17 |
| CC(CCc1ccccc1)NC(=O)CNCCCN(C)C.O=C(O)C(=O)O (stereo not given) | -3.27 |
| Cc1ccc(OC(C)CNC(=O)c2c[nH]nn2)cc1 (stereo not given) | 4.97 |
| CSc1ccc(C(=O)C2CCCN(C(=O)CCn3cncn3)C2)cc1 (stereo not given) | 108 |
| CN(C)CCN1Cc2ncn(C)c2C(COCC(=O)N(C)C)C1 (stereo not given) | 87.7 |
| COc1c(C2CCCN2C(=O)c2ccc(O)nc2)c(C)nn1C (stereo not given) | 97.38 |
| CC(C)N(C(=O)c1ccccc1-c1nc2c([nH]1)CCNC2)C(C)C | 16.68 |
| CC(c1nc(C2CC2)no1)N1CCN(Cc2noc(C3CC3)n2)CC1 (stereo not given) | 103.7 |
| CCC(C)NC(=O)CS(=O)(=O)Cc1cc(C)ccc1C (stereo not given) | -1.911 |
| O=C(NCCc1cccnc1)c1nc2c(s1)CCCN2C(=O)C1CC1.O=C(O)C(F)(F)F | 99.18 |
| CN(CC1CCOC1)c1ccc(Br)cn1 (stereo not given) | 73.32 |
| O=C(NC[C@H]1O[C@H](Cc2cc(-c3ccccn3)on2)CC[C@@H]1O)C1CC1 | -6.652 |
| Cc1cc(C(=O)NCc2ccc(N3CCCC(C(N)=O)C3)cc2)no1 (stereo not given) | -5.438 |
| O=C(CCN1CCCC1c1cccs1)N1CCc2sccc2C1 (stereo not given) | 2.808 |
| CCC(CNC1CCN(C(C)=O)CC1)Oc1cccc(C)c1 (stereo not given) | 3.033 |
| CCc1nc(C)c(C(=O)N(C)Cc2cnc3ccccn23)o1 | -30.87 |
| Cc1nc2n(n1)CCN(S(=O)(=O)c1ccc(OC(F)(F)F)cc1)C2 | -10.24 |
| O=C(O)C(F)(F)F.O=S(=O)(c1cccs1)N1CCCn2nnc(CN3CCCCC3)c2C1 | -14.53 |
| CN(C)CCCNC(=O)C(c1cccc(F)c1)N(C)C (stereo not given) | 6.227 |
| COCCCC1CCCCN1Cc1cc(F)ccc1-n1cccn1 (stereo not given) | -9.489 |
| CC(C#N)CN(C)Cc1cc(Cl)cc2cccnc12 (stereo not given) | -4.416 |
| CCOc1cccc2c1OCC(C(=O)NS(=O)(=O)c1ccc(Cl)cc1)=C2 | -2.637 |
| COc1cccc(CC(=O)N2CCc3nc(C(N)=O)sc3CC2)c1 | -1.696 |

| SMILES | Percent Effect [%] |
| --- | --- |
| Cc1ncc(CNC(=O)CCOc2ccccc2)c(C2CCCN2C)n1 (stereo not given) | -4.417 |
| CC(CNC(=O)c1cnc[nH]1)Oc1ccc(Cl)cc1 (stereo not given) | 110.7 |
| Cc1nnc(C(C)N2CCCN(Cc3ccc(F)cc3)CC2)o1 (stereo not given) | 92.55 |
| CCc1ccc(C2CC(=O)Nc3n[nH]cc32)o1 (stereo not given) | 13.18 |
| CNc1nc(CNC(=O)Nc2ccccc2OC(C)C)cs1 | -5.433 |
| CN(CC(N)=O)S(=O)(=O)c1ccc(F)cc1Cl | 0.3339 |
| CCCc1cc(=O)[nH]c2nnc(SCC(N)=O)n12 | 23.5 |
| Cn1cccc1C(=O)N1CCO[C@@H]2CN(Cc3ccco3)C[C@@H]2C1 | 74.97 |
| CS(=O)(=O)N1Cc2nc(C(=O)NCc3ccccc3)oc2C1 | 1.051 |
| Cc1nsc(N2CCN(Cc3cccc(F)c3)CC2)n1 | -33.99 |
| Cc1c(C(=O)NC2CC(C)(C)NC(C)(C)C2)cnn1-c1ccc(F)cc1 | -13.93 |
| CN1CCn2c(-c3cccc(F)c3)cnc2C12CCN(CC1CC1)CC2.O=C(O)C(F)(F)F.O=C(O)C(F)(F)F.O=C(O)C(F)(F)F | -9.47 |
| Cc1noc([C@@H]2C[C@H]3CN(CC4CCOCC4)C[C@H]3O2)n1.O=C(O)C(F)(F)F | 45.83 |
| CN1CCN(C[C@@H]2CN(C(=O)c3ccccc3C#N)C[C@@H]2CO)CC1 | 6.523 |
| O=S(=O)(c1ccc(Cl)cc1)N1CCOC[C@H](Oc2cnccn2)C1 | -1.113 |
| CC(C)Cc1nc(CSCC(=O)N2CCC(C)CC2)no1 | 4.489 |
| Cc1ccc(NC2CCN(C(=O)c3sccc3C3CC3)CC2)nn1 | 97.28 |
| CS(=O)(=O)N1CCC(Oc2ccc(C(=O)NCC3CCC3)cc2Cl)CC1 | -2.678 |
| CCN1CC[C@@]2(C(=O)N(C)C)CCN(C(=O)Cc3ccccc3)CC[C@@H]12.O=C(O)C(F)(F)F | 0.7047 |
| Cc1ncsc1C(=O)N(C)Cc1cccc(Cl)c1 | -11.93 |
| Cc1csc(CCNc2ccc(C#N)cc2F)n1 | -5.881 |
| CC(C)[C@@H]1CN(c2ncc(F)cn2)C[C@H]1NC(=O)N(C)C | 70.99 |
| COc1ncnc2c1CCN(C(=O)Cc1cccc(F)c1)CC2 | 3.249 |
| CCS(=O)(=O)NCCN1CCc2ccc(F)cc2C1C (stereo not given) | -17.56 |
